Drawing on PubChem BioAssay AID2071 (Sanford-Burnham Center for Chemical Genomics, 2009), this text covers inhibition for 64 compounds.

Structures are written as SMILES. About 1,700 (0.61%) of roughly 280,000 compounds were called active. No stated cut-off is given here; in the data, active means inhibition mostly above about 24% (no sharp cut-off); inactive means mostly below about 32%. The entries come from a sample that favours actives as a whole.

The nature of the experiment: NALP1 inflammasome inhibitors in reconstituted yeast, colorimetric, S. cerevisiae, triplicate retest (AID 2071). To be noted: S. cerevisiae NALP1/ASC/caspase-1 growth, X-gal OD620, 72 h, stronger effect = higher value.

In general, inhibition refers to the change of the read-out against control, counted positive when it falls. Take `COc1ccc(Cl)cc1NC(=O)CN1CCN(C(=O)N2CCOCC2)CC1`: the inhibition (at 10 µM unless noted) is 5.1% (inactive).

Take `Nc1c(C(=O)NCc2ccccc2)nnn1Cc1cccc(Cl)c1`: the inhibition (at 10 µM unless noted) is 7% (inactive).

`Clc1cccc(CN2COc3c(cc(Cl)c4cccnc34)C2)c1`: the inhibition (at 10 µM unless noted) is 125% (active).

Regarding `CC(C)CC(=O)N1CCN(Cc2cccc(Cl)c2)CC1`, the inhibition (at 10 µM unless noted) is 10.5% (inactive).

Turning to `CCC(NC(=O)c1cc(COc2ccc(F)c(F)c2)on1)c1ccncc1` (configuration not stated), the inhibition (at 10 µM unless noted) is 0.6% (inactive).

For the compound `Cc1ccc(NS(=O)(=O)c2ccc(-c3coc(C)n3)cc2)c(C)c1`, the inhibition (at 10 µM unless noted) is 3.2% (inactive).

On to `O=C(CSCC(=O)Nc1cccc([N+](=O)[O-])c1)Nc1ccccc1`, for which the inhibition (at 10 µM unless noted) is 27.6% (inactive).

On to `COC(=O)/C=C\C(=O)Nc1cccc([N+](=O)[O-])c1`, for which the inhibition was 108% (active) (at 10 µM) and 116% (triplicate retest, at 20 µM).

`COc1cccc(CNC(=O)CCCC(=O)Nc2cccc([N+](=O)[O-])c2)c1`: the inhibition (at 10 µM unless noted) is -4.2% (inactive).

With `O=S1(=O)CCOC[C@H](CC2CCCCC2)N1Cc1ccc(F)cc1`, under “at 10 µM unless noted”, the inhibition was 22.6% (inactive).

Consider `C/C(=N\NC(=O)C1(C)CC1(Br)Br)c1ccc(C)cc1C` (configuration not stated), for which the inhibition (at 10 µM unless noted) was -0.3% (inactive).

For `CCC(=O)c1ccc(OCC(O)CN2CCN(c3cccc(C(F)(F)F)c3)CC2)cc1` (configuration not stated), the inhibition (at 10 µM) was 52.2% (active) and the inhibition (triplicate retest, at 20 µM) came to 65.2%.

For `O=C(COc1ccc(Cl)cc1)N1CCN(c2cccc(C(F)(F)F)c2)CC1`, the inhibition (at 10 µM unless noted) is -4.3% (inactive).

As for `CCC(=O)c1ccc(OCC(O)CN2CC(C)OC(C)C2)cc1` (configuration not stated), the inhibition (at 10 µM unless noted) was 0.7% (inactive).

With `COc1ccc(S(=O)(=O)N2CCOC2CNC(=O)C(=O)NCc2ccncc2)cc1C` (configuration not stated), the inhibition (at 10 µM unless noted) is 0.1% (inactive).

As to `CCC(=O)c1cn(CCOc2ccccc2OC)c2ccccc12`, for the setting “at 10 µM unless noted”, the inhibition is 14.8% (inactive).

Consider `OCCn1c(-c2ccccc2)csc1=Nc1ccccc1`, for which the inhibition (at 10 µM unless noted) was 50.3% (active).

On to `Cc1csc(=Nc2ccccc2)n1CCO`, for which the inhibition (at 10 µM unless noted) is 26.1% (inactive).

Turning to `Cc1csc(=NC(=O)c2ccccc2)n1CCO`, the inhibition (at 10 µM unless noted) was 2.4% (inactive).

Regarding `O=C(NCCCN1CCOCC1)c1cc(-c2ccccc2F)no1`, the inhibition (at 10 µM unless noted) was 20.9% (inactive).

Regarding `C[N+](C)(C)CCNC(=O)c1cc[n+](Cc2ccccc2)c(/C=N/O)c1`, the inhibition (at 10 µM unless noted) is 6.7% (inactive).

With `O=C(NC1CCCC1)c1cc(-c2ccccc2)on1`, the inhibition (at 10 µM unless noted) is 15.4% (inactive).

Consider `CC(=O)C(C)n1cnc2scc(-c3ccc(C)cc3)c2c1=O` (configuration not stated), for which the inhibition (at 10 µM unless noted) is -5% (inactive).

Regarding `C/C(=N\NC(=O)COc1ccc(C)cc1[N+](=O)[O-])c1ccc2c(c1)OCCO2`, the inhibition (at 10 µM unless noted) was 12% (inactive).

Take `COCCCNC(=O)COc1cc(C)c(Cl)c(C)c1`: the inhibition (at 10 µM unless noted) was 33.8% (active).

As to `CCOc1ccc(NS(=O)(=O)c2ccc(OCC(=O)NCCCOC)cc2)cc1`, the inhibition (at 10 µM unless noted) is -2.5% (inactive).

On to `COCCNC(=O)COc1ccccc1C`, for which the inhibition (at 10 µM unless noted) was 6.3% (inactive).

On to `CCSc1nsc(NC(=O)Nc2ccccc2OC)n1`, for which, for the setting “at 10 µM unless noted”, the inhibition is 18.6% (inactive).

As to `COc1cccc(CNCCc2c[nH]c3ccccc23)c1OCc1ccccc1F`, the inhibition (at 10 µM unless noted) is -3.7% (inactive).

In the case of `COc1ccc(CC(=O)NC(C)CCc2ccccc2)cc1` (configuration not stated), the inhibition (at 10 µM unless noted) was 7.9% (inactive).

As for `COc1ccc(C(CCNCc2ccccc2F)c2ccc(F)cc2)cc1` (configuration not stated), the inhibition was 46.5% (active) (at 10 µM) and 74.4% (triplicate retest, at 20 µM).

As for `CCCCNC(=O)C1CCCNC1=O` (configuration not stated), for the setting “at 10 µM unless noted”, the inhibition is 42.8% (active).

On to `CCCOc1ccc(NC(=O)C2CCCNC2=O)cc1` (configuration not stated), for which the inhibition (at 10 µM unless noted) was 7.4% (inactive).

For `CCCCNC(=O)C1CCC(=O)N1CCc1ccccc1` (configuration not stated), for the setting “at 10 µM unless noted”, the inhibition was -0.8% (inactive).

On to `O=[N+]([O-])c1ccc(NC(=S)N2CCN(c3ccccn3)CC2)cc1`, for which, where the note is “at 10 µM unless noted”, the inhibition is 9.2% (inactive).

On to `CC(=O)N1c2ccc(S(=O)(=O)N3CCCC(C(=O)NCc4ccc(Cl)cc4)C3)cc2CC1C` (configuration not stated), for which, for the setting “at 10 µM unless noted”, the inhibition was -3.9% (inactive).

For the compound `COc1ccccc1NC(=O)C1CCN(C(=O)c2ccc(C(C)(C)C)cc2)CC1`, for the setting “at 10 µM unless noted”, the inhibition is 3.2% (inactive).

Turning to `CC(C)CC(=O)NC(=S)Nc1cc(C(=O)O)ccc1Cl`, the inhibition (at 10 µM unless noted) is 11.6% (inactive).

As for `CCn1c(SCC(=O)NC2CC2)nnc1-c1ccccn1`, the inhibition (at 10 µM unless noted) is 20% (inactive).

Take `Cn1c(SCC(=O)c2cccs2)nnc1-c1ccco1`: the inhibition (at 10 µM unless noted) is 14.7% (inactive).

Take `CC1Cc2cc(/C(O)=C3\C(=O)C(=O)N(Cc4cccnc4)C3c3ccccc3F)ccc2O1` (configuration not stated): the inhibition (at 10 µM unless noted) was 29.4% (inactive).

For `O=C(NCc1cccs1)C1CCN(S(=O)(=O)c2ccc(Cl)cc2)CC1`, the inhibition (at 10 µM unless noted) is 23.6% (active).

As for `FC(F)(F)c1nnc2c3ccccc3c(Cl)nn12`, the inhibition (at 10 µM unless noted) was 2.1% (inactive).

With `Cn1c(SCC(=O)Nc2ccc(Br)cc2F)nnc1-c1ccco1`, the inhibition (at 10 µM unless noted) is 31.1% (active).

With `CCCCNC(=O)CSc1nnc(-c2ccco2)n1C`, the inhibition (at 10 µM unless noted) was 10.9% (inactive).

On to `COc1ccc(N2C(=O)C3CCCN3C2c2cccs2)cc1` (configuration not stated), for which the inhibition (at 10 µM unless noted) is 11.5% (inactive).

Take `O=C(Nc1ccc(C(=O)N2CCOCC2)cc1)Nc1cccc(C(F)(F)F)c1`: the inhibition (at 10 µM unless noted) is -1.5% (inactive).

`Cc1ccccc1NC(=O)NCc1ccco1`: where the note is “at 10 µM unless noted”, the inhibition was 23.9% (inactive).

Consider `CN(c1ccc(O)cc1)c1nc(-c2cccnc2)cs1`, for which, where the note is “at 10 µM unless noted”, the inhibition is 12.3% (inactive).

As to `CC(C)CC(=O)NC(=S)Nc1ccc(F)cc1F`, the inhibition (at 10 µM unless noted) was 42.9% (active).

For the compound `COc1ccc(N2C(=O)C3CCCN3C2c2cccc(OC)c2)cc1` (configuration not stated), the inhibition (at 10 µM unless noted) is -8.3% (inactive).

With `Cn1c(SCC(=O)C(C)(C)C)nnc1-c1ccccn1`, the inhibition (at 10 µM unless noted) is 43.3% (active).

Consider `Cc1ccc(-n2ncc(C(=O)NC3CC3)c2C2CCN(C(=O)OC(C)(C)C)CC2)c(C)c1`, for which the inhibition (at 10 µM unless noted) is -2.6% (inactive).

Turning to `Cc1nc(NCCN)c(C#N)c2c1COC(C)(C)C2`, for the setting “at 10 µM unless noted”, the inhibition was 8.1% (inactive).

Consider `COc1cccc(NC(=O)[C@H](Cc2c[nH]c3ccccc23)NC(=O)[C@@H]2Cc3ccccc3CN2)c1`, for which, for the setting “at 10 µM unless noted”, the inhibition was 17.2% (inactive).

On to `COc1ccc(C2C(C(C)=O)=C(O)C(=O)N2CCc2c[nH]c3ccccc23)cc1` (configuration not stated), for which the inhibition (at 10 µM unless noted) is 5.6% (inactive).

With `CCc1ccc(/C=N/NC(=O)c2nnn(-c3nonc3N)c2CN2CCc3ccccc32)cc1`, the inhibition (at 10 µM unless noted) is 0% (inactive).

`COc1cccc(CNc2ncc(-c3ccccc3)n2C)c1`: the inhibition (at 10 µM unless noted) is -8.5% (inactive).

As to `CC(C)Cc1nc(Cl)c(C#N)c2c1CCC2`, where the note is “at 10 µM unless noted”, the inhibition was 8% (inactive).

In the case of `COc1cc(C2C(C(=O)c3ccc(C)o3)=C(O)C(=O)N2Cc2cccnc2)ccc1O` (configuration not stated), the inhibition (at 10 µM unless noted) is -2.8% (inactive).

On to `Cc1ccc(-n2c(SCC(=O)NCCC3=CCCCC3)nc3n[nH]c(C)c3c2=N)cc1Cl`, for which, under “at 10 µM unless noted”, the inhibition was 39.4% (active).

With `O=C(Nc1nnc(C2CC2)s1)c1cc(Cl)sc1Cl`, the inhibition (at 10 µM unless noted) was 5.9% (inactive).

In the case of `CC(=O)c1ccc(NC(=S)NC(=O)CC(C)C)cc1`, the inhibition (at 10 µM unless noted) is 27.8% (inactive).

Regarding `COc1ccc(N2C(=O)C3CCCN3C2c2cc(OC)c(OC)cc2OC)cc1` (configuration not stated), the inhibition (at 10 µM unless noted) is 41.6% (active).
